The values that follow come from PubChem BioAssay AID504339 (National Center for Advancing Translational Sciences (NCATS), 2011).

“And” between values parts separate entries of the source, which are not always exact repeats. Identical values can stand only once. Out of some 390,000 compounds screened, about 17,000 (4.4%) were called active. Where a call stands in place of a potency, no number is given. Inconclusive results (about 8%) are left out. Calls come from the whole dose curve; as a rule, active = well fitted inhibition curve with a large enough effect; inconclusive = small, poorly fitted or top-dose-only effect; inactive = no such curve, though single readings can be large or run the other way. The full list was thinned out, with actives kept by preference. More than one record can exist for a structure, and the calls need not agree.
Potency is the fitted concentration of half-maximal effect.

This assay deals with Lysine-specific demethylase 4A (Homo sapiens) (UniProt O75164). Nature of the assay: qHTS Assay for Inhibitors of JMJD2A-Tudor Domain. Note: nearly all actives have a fitted effect of over 50% in size. The settings on record: AlphaScreen JMJD2A-Tudor / H3K4me3 peptide binding; series mostly up to 114 µM. For orientation: Quantitative high-throughput screening tests each substance at several concentrations.
Sequence of Lysine-specific demethylase 4A (Homo sapiens) (O75164 whole entry, looked up, the tested form may be a part): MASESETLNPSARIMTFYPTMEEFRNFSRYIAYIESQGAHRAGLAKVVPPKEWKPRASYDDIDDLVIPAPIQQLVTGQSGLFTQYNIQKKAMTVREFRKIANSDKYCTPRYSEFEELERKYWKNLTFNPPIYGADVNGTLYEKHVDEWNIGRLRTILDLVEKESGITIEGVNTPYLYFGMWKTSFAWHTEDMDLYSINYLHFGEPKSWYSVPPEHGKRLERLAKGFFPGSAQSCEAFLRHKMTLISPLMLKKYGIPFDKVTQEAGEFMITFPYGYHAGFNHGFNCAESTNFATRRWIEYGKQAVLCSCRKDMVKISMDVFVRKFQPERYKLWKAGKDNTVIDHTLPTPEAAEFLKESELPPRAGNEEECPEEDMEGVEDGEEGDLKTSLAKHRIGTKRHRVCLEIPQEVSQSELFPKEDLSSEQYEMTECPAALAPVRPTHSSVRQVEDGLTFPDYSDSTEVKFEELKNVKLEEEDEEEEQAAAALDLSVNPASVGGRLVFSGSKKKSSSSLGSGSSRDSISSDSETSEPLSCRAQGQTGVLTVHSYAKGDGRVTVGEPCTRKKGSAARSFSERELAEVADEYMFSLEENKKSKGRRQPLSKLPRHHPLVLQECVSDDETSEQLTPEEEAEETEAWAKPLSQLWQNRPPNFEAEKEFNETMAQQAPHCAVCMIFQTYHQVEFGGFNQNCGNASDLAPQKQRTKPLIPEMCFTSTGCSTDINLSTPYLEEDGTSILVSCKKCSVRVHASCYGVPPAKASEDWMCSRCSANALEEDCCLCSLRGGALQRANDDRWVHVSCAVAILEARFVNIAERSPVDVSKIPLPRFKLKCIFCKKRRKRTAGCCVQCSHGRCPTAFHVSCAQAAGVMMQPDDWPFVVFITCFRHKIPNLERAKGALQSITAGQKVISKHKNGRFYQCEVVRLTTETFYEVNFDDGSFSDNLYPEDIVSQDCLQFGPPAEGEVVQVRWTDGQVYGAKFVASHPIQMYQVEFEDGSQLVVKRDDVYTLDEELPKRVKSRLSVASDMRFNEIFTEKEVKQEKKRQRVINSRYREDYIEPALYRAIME
Turning to `O=C(CCc1cn(Cc2ccc(F)cc2)c2ccccc12)NC1CCCCC1`, the Potency entry was “inactive”. On to `CCOC(=O)C1CCC(CN(Cc2ccc(OC)cc2)S(=O)(=O)c2ccc(F)c(C(=O)Nc3cc(C)ccc3C)c2)CC1` (stereo not given), for which the Potency entry was “inactive”.

`COc1ccc(NC(C)=O)cc1NC(=O)CN1CCN(c2ccc(F)cc2)CC1`: the Potency result was “inactive”. The result for `COc1ccc(/C(C)=N/NC(=O)c2ccc3nc[nH]c3c2)cc1` reads “inactive”; that for `CCn1c(SCC(=O)NC2CC2)nnc1-c1ccncc1`, “inactive”. The same measure for `Cc1cccc(N2CCN(C(=O)c3ccc4c(c3)CCN4S(=O)(=O)c3ccccc3)CC2)c1C`: “inactive”; for `COc1ccc(CNC(=O)COC(=O)C(CCSC)N2C(=O)c3ccccc3C2=O)cc1` (stereo not given): “inactive”; for `CCOc1ccc2nc(N3CCC(C(=O)Nc4cc(C)ccc4C)CC3)sc2c1`: “inactive”. For `COc1ccccc1NC(=S)N1CCN(C(c2ccccc2)c2ccccc2)CC1`, the Potency entry was “inactive”. As for `CN(CCOc1ccc(CC2SC(=O)NC2=O)cc1)c1ccccn1` (stereo not given), the Potency entry was “inactive”. Turning to `CCOc1ccc(C(=O)/C=C/c2cn(CC(O)CN3CCCCCC3)c3ccccc23)cc1` (stereo not given), the Potency is 70.8 µM (active). The same measure for `CC(C)NC(=O)c1nn(-c2ccccc2F)nc1CO`: “inactive”; for `O=C(NCc1ccccc1)c1ccc2c(c1)nc1n2CCCCC1`: “inactive”; for `CCOc1ccc(C(=O)CCN2CCOCC2)cc1`: “inactive”. The same measure for `O=C(Nc1ncccc1O)c1ccc(C(=O)c2ccccc2)cc1`: “inactive”; for `OC(COCc1ccco1)CN1CCN(c2ccccc2)CC1` (stereo not given): 2.51 µM (active); for `Cc1ccc(Cn2c(=O)n(-c3ccc(C)cc3)c(=O)c3c2c2cc(C)ccc2n3C)cc1`: “inactive”.

As to `Oc1cc2c(cc1O)CN(C(=S)NCCc1ccc(Cl)cc1)CCC2`, the Potency is 44.7 µM (active).

As for `CCOc1ccc(NC(=O)c2c(NCc3cccc(OC)c3OC)sc3c2CCC3)cc1`, the Potency result is “inactive”. The same measure for `O=C(CSc1nc(=O)[nH]c2c1CCCC2)Nc1cc(C(F)(F)F)ccc1Cl`: “inactive”; for `O=C(c1cc(-c2ccc(F)cc2)on1)N1CCN(c2ccc(F)cc2)CC1`: “inactive and 28.2 µM (active)”; for `Cc1c(-c2nc(-c3ccc4c(c3)OCO4)no2)nnn1-c1ccc(Br)cc1F`: “inactive”. The same measure for `CCc1c(C)sc(NC(=O)C2c3ccccc3Oc3ccccc32)c1C(=O)OC(C)C`: “inactive”.

On to `O=C(c1cccc(Cl)c1)N1CCN(CCc2ccncc2)CC1`, for which the Potency result was “inactive”. With `COc1ccc(-c2nc(=N)sn2-c2ccccc2)cc1`, the Potency is 5.62 µM (active). On to `COc1ccc(CCNc2nc3c(-c4cccc(F)c4)nnn3c3ccccc23)cc1OC`, for which the Potency result is “inactive”. As to `O=C(CSc1nccn1Cc1ccc(Cl)cc1)NCc1ccccc1`, the Potency entry was “inactive”. The same measure for `O=C(CNC(=O)c1ccc(Cl)cc1Cl)OC(C(=O)Nc1cc(C(F)(F)F)ccc1Cl)c1ccccc1` (stereo not given): “inactive”.

As for `O=C(Nc1ccccc1Br)c1cc(CN2CCCC2)on1`, the Potency entry is “inactive”. The same measure for `COc1ccc(CN2CCCC(C(=O)N3CCCCC3)C2)cc1` (stereo not given): 79.4 µM (active).

Take `CCOC(=O)c1cccc(NC(=O)C(Cc2ccccc2)NS(=O)(=O)c2cccc3nsnc23)c1` (stereo not given): the Potency result is “inactive”. The result for `COc1ccc(C2/C(=C(/O)c3ccccc3)C(=O)C(=O)N2C)c(OC)c1` (stereo not given) reads “inactive”; that for `O=C(COc1ccccc1[N+](=O)[O-])NC1CC1`, “inactive”.

As to `CCOc1ccccc1CNC(=O)Nc1cn(CC(C)C)c(=O)c2ccccc12`, the Potency entry was “inactive”. Turning to `COc1cc(/C=C2\C(=N)N3N=C(CC(=O)N4CCOCC4)SC3=NC2=O)cc(OC)c1OC`, the Potency result was “inactive”.

In the case of `Cc1ccc(OCc2nnc(SC3CCc4ccccc4C3=O)n2C)cc1` (stereo not given), the Potency was 28.2 µM (active). The same measure for `Cc1ccc(C(C)C)cc1OCC(=O)Nc1ccccc1N1CCCC1`: “inactive”. The same measure for `Cc1cccc(C)c1-n1ncc(C(=O)NCCCN2CCCCC2)c1C1CCN(C(=O)OC(C)(C)C)CC1`: “inactive”; for `COc1cc(/C=N/NC(=S)Nc2cccnc2)cc(OC)c1O`: “inactive”. The result for `CCOc1ccc(CC(=O)NCCc2csc3nc(-c4ccccc4F)nn23)cc1` reads “inactive”; that for `COc1cc(OC)cc(-c2nnc(SCC(=O)Nc3ccc(C(=O)O)cc3)s2)c1`, “inactive”. With `Cc1n[nH]c(=O)n1-c1ccc(C(C)C)cc1`, the Potency result is “inactive”. The result for `O=C1c2ccccc2C(=O)c2c1cccc2N1CCN(Cc2ccccc2)CC1` reads 14.1 µM (active); that for `COc1cc(/C=C/C(=O)N2c3ccccc3Sc3ccc(C(F)(F)F)cc32)cc(OC)c1OC`, “inactive”; that for `COc1ccc(S(=O)(=O)NCc2ccc(C(=O)N(C)Cc3ccco3)cc2)cc1`, “inactive”. The same measure for `Cc1ccc(Cl)cc1N1CCN(C(=O)c2cnc3c(-c4ccc(F)cc4)c(C)nn3c2C)CC1`: “inactive”; for `COc1cccc(C(=O)NCc2ccc3c(c2)CCN3C(=O)c2ccncc2)c1`: “inactive”; for `CC(Nc1ccc([N+](=O)[O-])cc1[N+](=O)[O-])c1ccccc1` (stereo not given): 12.6 µM (active). The same measure for `Cc1ccc(-c2ccc(CCC(=O)O)n2-c2ccc(C(N)=O)cc2)cc1`: “inactive”; for `Cc1cc(C)nc(NS(=O)(=O)c2ccc(NC(=O)c3cc(=O)c4ccc(C)c(C)c4o3)cc2)n1`: “inactive”; for `COCCNCCOCCOc1cccc(OC)c1`: “inactive”. In the case of `Cc1cccc(NC(=O)C2CCN(S(=O)(=O)c3c(C)noc3/C=C/c3ccco3)CC2)c1`, the Potency result is “inactive”. The same measure for `Cc1ccccc1CN1CCC(CNC(=O)c2c(C)oc3ncnc(N4CCCCC4)c23)CC1`: “inactive”; for `COc1ccc(N2CCN(C(=O)CN3C(=O)COc4ccccc43)CC2)cc1`: “inactive”; for `Cc1cccc(C(CC(=O)NCC2(c3ccccc3)CCCC2)c2ccccc2)c1O` (stereo not given): “inactive”.

`CCC(=O)N1c2ccccc2CC1C(=O)N1CCN(c2ccccc2)CC1` (stereo not given): the Potency result is “inactive”.

As for `CCN1CCN(CCCNC(=O)c2ccc3c(c2)sc2nc(-c4ccc(OC)cc4)cn23)CC1`, the Potency entry was “inactive”. The same measure for `Cc1ccc(CCNC(=O)C2CCN(c3nnc(-n4cccc4CNc4ccc(C)cc4)s3)CC2)cc1`: “inactive”. For `O=C(/C=C/Sc1ncn[nH]1)c1ccc(Cl)cc1`, the Potency was 31.6 µM (active). The same measure for `O=C(CSc1nnc(CNC(=O)c2ccccc2)n1-c1ccc(F)cc1)Nc1ccccc1F`: “inactive”. The result for `CCOCCCNC(=O)c1ccc2nc(CCc3ccccc3)oc2c1` reads “inactive”; that for `CCC(=O)c1ccc(OCC(O)Cn2nc(C)c(C(C)=O)c2C)cc1` (stereo not given), “inactive”. For the compound `Cc1ccc(Cl)cc1N(C)C(=O)C1CCCN(c2ncnc3onc(-c4ccc(F)cc4)c23)C1` (stereo not given), the Potency entry was “inactive”. The same measure for `S=c1[nH]nc2c3c4c(sc3ncn12)CCCC4`: 22.4 µM (active); for `C=CCn1c(SCc2cccc(F)c2)nc2cc(C(=O)N3CCC(C(N)=O)CC3)ccc2c1=O`: “inactive”.
